Records with an inconclusive call do not appear. Activity calls are given as the source filed them. Calls follow the shape of the dose curve; as a rule, active = well fitted curve in the direction sought with a large enough effect in the repeat runs; inconclusive = weak or mixed curves; inactive = no such curve, though single readings can be large; an effect the other way counts as inactive or inconclusive.
Each molecule was assayed against Voltage-gated inwardly rectifying potassium channel KCNH2 (Homo sapiens) (UniProt Q12809) (assay: Human Ether-a-go-go-Related Gene (hERG) channel small molecule antagonists: fluorescence cell-based qHTS assay (AID 1671200;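 also: hERG-expressing U2OS cells given a thallium stimulus after FluxOR II dye loading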)). Settings: hERG-U2OS cells, FluxOR thallium flux fluorescence; series mostly up to 76.8 µM; activity change, negative = inhibition: at the top concentration.
Voltage-gated inwardly rectifying potassium channel KCNH2 (Homo sapiens), sequence (Q12809 whole entry, looked up): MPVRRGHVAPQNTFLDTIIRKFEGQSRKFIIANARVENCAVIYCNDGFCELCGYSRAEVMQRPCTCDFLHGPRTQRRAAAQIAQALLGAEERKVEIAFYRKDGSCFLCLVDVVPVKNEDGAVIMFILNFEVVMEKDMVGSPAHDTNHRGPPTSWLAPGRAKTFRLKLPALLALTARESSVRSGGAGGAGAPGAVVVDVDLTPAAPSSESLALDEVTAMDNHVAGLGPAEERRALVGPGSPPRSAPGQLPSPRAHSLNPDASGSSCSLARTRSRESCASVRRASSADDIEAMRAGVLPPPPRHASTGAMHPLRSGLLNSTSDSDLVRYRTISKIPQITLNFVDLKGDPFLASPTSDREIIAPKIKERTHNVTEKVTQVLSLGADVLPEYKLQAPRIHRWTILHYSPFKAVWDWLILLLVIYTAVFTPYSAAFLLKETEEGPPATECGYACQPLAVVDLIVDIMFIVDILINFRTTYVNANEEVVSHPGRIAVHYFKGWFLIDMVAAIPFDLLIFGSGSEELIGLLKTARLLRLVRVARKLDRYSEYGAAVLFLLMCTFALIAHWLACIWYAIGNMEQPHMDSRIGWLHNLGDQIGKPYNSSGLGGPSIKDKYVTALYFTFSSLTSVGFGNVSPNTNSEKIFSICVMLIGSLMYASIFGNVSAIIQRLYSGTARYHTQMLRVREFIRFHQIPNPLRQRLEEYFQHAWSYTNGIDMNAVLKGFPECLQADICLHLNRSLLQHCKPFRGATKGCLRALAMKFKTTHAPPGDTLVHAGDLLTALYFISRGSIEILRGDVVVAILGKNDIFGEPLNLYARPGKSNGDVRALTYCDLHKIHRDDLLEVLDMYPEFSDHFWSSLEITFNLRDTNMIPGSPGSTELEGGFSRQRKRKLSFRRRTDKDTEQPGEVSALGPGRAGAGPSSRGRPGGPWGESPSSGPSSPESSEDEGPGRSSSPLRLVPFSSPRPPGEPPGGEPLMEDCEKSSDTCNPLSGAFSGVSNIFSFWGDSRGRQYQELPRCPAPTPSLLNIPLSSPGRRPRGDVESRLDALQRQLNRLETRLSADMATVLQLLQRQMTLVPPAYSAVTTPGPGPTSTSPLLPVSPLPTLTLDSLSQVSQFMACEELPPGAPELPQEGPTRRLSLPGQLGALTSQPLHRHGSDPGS
Outline: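 Channel function was assessed by thallium flux. Cells seeded the previous day and kept at 37 C took up FluxOR II dye over 1 h in the dark at room temperature, then sat another 10 min before stimulation.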
% is scaled to controls: 0 for no effect and ±100 for the full control effect.
Also: nearly all actives have a fitted effect of over 50% in size.

Row | SMILES | activity change, negative = inhibition
1 | CC1=C(C(=O)O)N2C(=O)[C@@H](NC(=O)[C@H](N)C3=CCC=CC3)[C@H]2SC1 | 12.2% [at 35.3 µM] (inactive)
2 | COc1c2occc2c(OC)c2c(=O)cc(C)oc12 | 10.1% [at 35.3 µM] (inactive)
3 | C=C(C)c1cccc(C(C)(C)N=C=O)c1 | 1.6% (inactive)
4 | CC(N)CCCC(C)(C)O (stereo unspecified) | 6.07% [at 35.3 µM] (inactive)
5 | CC(C)C[C@@H]1[C@H](c2ccccc2)OC(=O)N1CCCN1CCCCCC1 | -15.1% [at 35.3 µM] (inactive)
6 | Cc1c(N)cccc1Cl | 1.48% (inactive)
7 | CCOc1cccc(N)c1 | 1.22% (inactive)
8 | CCOc1ccccc1OCC1CNCCO1 (stereo unspecified) | -12% [at 35.3 µM] (inactive)
9 | c1ccc2cnccc2c1 | -11.4% (inactive)
10 | CC(=O)C1C(=O)C=C(C)OC1=O (stereo unspecified) | -5.69% (inactive)
11 | CCCCCCCCCOC(=O)c1ccccc1C(=O)OCCCCCCCCC | -0.0873% (inactive)
12 | CC(=O)O[C@@H]1CC2CCC1(C)C2(C)C (stereo partly specified) | -0.145% (inactive)
13 | CNCCS(=O)(=O)O | 5.37% (inactive)
14 | CCCc1ccc(O)cc1 | 3.77% (inactive)
15 | CCC/C=C(\C=O)CC | -3.06% (inactive)
16 | CCC(C)C(=O)OCCc1ccccc1 (stereo unspecified) | -7.07% (inactive)

Row | SMILES | activity change, negative = inhibition
17 | O=C=NCC1CCCC(CN=C=O)C1 (stereo unspecified) | 3.17% (inactive)
18 | COC(=O)c1cccc(Cl)c1 | 4.3% (inactive)
19 | CN1CCOC(c2ccccc2)c2ccccc2C1 (stereo unspecified) | 1.22% [at 35.3 µM] (inactive)
20 | CC(O)COC(C)(C)C (stereo unspecified) | 1.24% (inactive)
21 | CC(=O)CC(=O)OC(C)(C)C | 2.93% (inactive)
22 | Cc1ccc(N)cc1S(=O)(=O)O | 2% (inactive)
23 | NCCOCCN | 2.5% (inactive)
24 | CCCC(CC)c1ccccc1 (stereo unspecified) | -4.33% (inactive)
25 | ONc1ccccc1 | -11.2% (inactive)
26 | OCC(O)CN1CCN(c2ccccc2)CC1 (stereo unspecified) | -1.6% [at 35.3 µM] (inactive)
27 | C=CC/C=C/C | 1.85% (inactive)
28 | O=C(O)CCCCCC(=O)O | -1.55% (inactive)
29 | O=Cc1ccccc1Cl | 2.36% (inactive)
30 | CCO[Si](CC)(OCC)OCC | 0.0586% (inactive)
31 | CCn1cc(C(=O)O)c(=O)c2cnc(N3CCCC3)nc21 | -5.15% [at 6.97 µM] (inactive)
32 | O=C(Cl)c1ccccc1[N+](=O)[O-] | 0.84% (inactive)

Each molecule was assayed against Cytochrome P450 3A4 (Homo sapiens) (UniProt P08684) (assay: Cytochrome P450 Family 3 Subfamily A Member 4 (CYP3A4) small molecule antagonists: luciferase reporter qHTS assay (AID 1671201; also: potency is read from the fitted curve at half-maximal effect)). Settings: P450-Glo CYP3A4 enzyme, luciferin luminescence, 1 h; series mostly up to 115 µM; activity change, negative = inhibition: at the top concentration.
Cytochrome P450 3A4 (Homo sapiens), sequence (P08684 whole entry, looked up): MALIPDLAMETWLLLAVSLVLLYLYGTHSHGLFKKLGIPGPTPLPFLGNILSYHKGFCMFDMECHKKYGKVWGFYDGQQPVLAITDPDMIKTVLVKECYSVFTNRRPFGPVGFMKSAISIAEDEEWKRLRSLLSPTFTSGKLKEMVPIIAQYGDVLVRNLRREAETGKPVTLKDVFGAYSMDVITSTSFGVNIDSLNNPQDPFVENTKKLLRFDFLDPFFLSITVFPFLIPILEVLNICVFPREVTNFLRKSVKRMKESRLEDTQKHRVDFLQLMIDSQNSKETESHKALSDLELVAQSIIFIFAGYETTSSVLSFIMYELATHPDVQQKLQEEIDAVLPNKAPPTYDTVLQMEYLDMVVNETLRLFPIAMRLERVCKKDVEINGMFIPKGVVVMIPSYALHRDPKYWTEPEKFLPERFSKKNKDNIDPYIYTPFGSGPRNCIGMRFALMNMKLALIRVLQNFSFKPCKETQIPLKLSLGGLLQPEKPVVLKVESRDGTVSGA
Outline: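 Compounds in DMSO were pin-transferred onto CYP3A4 enzyme-substrate mix and held 10 min at room temperature. NADPH regenerating solution started the reaction for 1 h; luciferin detection reagent stopped it, and luminescence was read after 20 min.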

Row | SMILES | activity change, negative = inhibition | Potency
33 | CC1=C(C(=O)O)N2C(=O)[C@@H](NC(=O)[C@H](N)C3=CCC=CC3)[C@H]2SC1 | -0.368% [at 52.9 µM] (inactive) | 
34 | C=C(C)c1cccc(C(C)(C)N=C=O)c1 |  | 2.83 µM (active)
35 | Cc1c(N)cccc1Cl | -17.7% (inactive) | 
36 | CC/C=C\CCOC(=O)c1ccccc1O | 3.56% (inactive) | 
37 | CCOc1cccc(N)c1 |  | 2.23 µM (active)
38 | CC(=O)C1C(=O)C=C(C)OC1=O (stereo unspecified) | -0.915% (inactive) | 
39 | CCCCCCCCCOC(=O)c1ccccc1C(=O)OCCCCCCCCC |  | 7.95 µM (active)
40 | CC(=O)O[C@@H]1CC2CCC1(C)C2(C)C (stereo partly specified) | 3.56% (inactive) | 
41 | CNCCS(=O)(=O)O | 5.07% (inactive) | 
42 | CCCc1ccc(O)cc1 | 1.23% (inactive) | 
43 | CCC/C=C(\C=O)CC |  | 39.9 µM (active)
44 | CCCC(=O)OCCC(C)CCC=C(C)C (stereo unspecified) |  | 4.48 µM (active)
45 | CCC(C)C(=O)OCCc1ccccc1 (stereo unspecified) | 6.5% (inactive) | 
46 | O=C=NCC1CCCC(CN=C=O)C1 (stereo unspecified) |  | 2.83 µM (active)
47 | COC(=O)c1cccc(Cl)c1 | 7.89% (inactive) | 
48 | CC(O)COC(C)(C)C (stereo unspecified) | 2.18% (inactive) | 
49 | CC(=O)CC(=O)OC(C)(C)C | 0.72% (inactive) | 
50 | Cc1ccc(N)cc1S(=O)(=O)O | 6.54% (inactive) | 
51 | NCCOCCN | -26.1% (inactive) | 
52 | CCCC(CC)c1ccccc1 (stereo unspecified) | 1.1% (inactive) | 
53 | ONc1ccccc1 | -11.2% (inactive) | 
54 | O=C(CCCl)NCCc1ccccc1 | -19.3% [at 52.9 µM] (inactive) | 
55 | OCC(O)CN1CCN(c2ccccc2)CC1 (stereo unspecified) | 19.1% [at 52.9 µM] (inactive) | 
56 | CC1(C)Cc2cccc(N)c2O1 |  | 7.96 µM (active)
57 | C=CC/C=C/C | 4.28% (inactive) | 
58 | O=C(O)CCCCCC(=O)O | 12.1% (inactive) | 
59 | O=Cc1ccccc1Cl | 7.7% (inactive) | 
60 | CCO[Si](CC)(OCC)OCC |  | 7.1 µM (active)
61 | O=C(Cl)c1ccccc1[N+](=O)[O-] | -9.72% (inactive) | 

From PubChem BioAssay (Tox21)
